Activity calls are given as the source filed them.
Key:
Albumin (Bos taurus) = Albumin (Bos taurus) (UniProt P02769); test: compounds binding labelled BSA control protein – biochemical, small-molecule microarray, Alexa647 label, 635/667 nm fluorescence, artefact control for SMM control protein annotation, profiling panel (AID 1118); details: BSA-A647 binding, fluorescence 635 nm, higher = more signal;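 also: score merges 667 nm emission intensity and signal-to-noise per printed compound spot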
[1] = probe aXIP binding to arrayed compounds – biochemical, NeuroSMM set, 635/667 nm fluorescence, primary screen (AID 1119); details: small-molecule microarray, higher = more signal, called active from +8 up or from −8 down;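 also: probe is the protein aXip251-270 applied at 1 µg/mL to compound-printed slides; binding of probe to printed compounds measured as 667 nm fluorescence plus signal to noise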
[2] = probe aNOTCH3 binding on compound microarray – biochemical, small-molecule microarray, 635/667 nm fluorescence, primary screen (AID 1120); details: higher = more signal;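 also: probe is a biotin-tagged antibody raised against NOTCH3 rather than NOTCH3 protein; score merges spot fluorescence near 667 nm with spot signal to noise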
[3] = probe aNOTCH2 binding on compound microarray – biochemical, small-molecule microarray, 635/667 nm fluorescence, primary screen (AID 1121); details: higher = more signal;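 also: score merges feature fluorescence read at 667 nm with its signal to noise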
[4] = target: Carbonic anhydrase 2 (Homo sapiens) (UniProt P00918); test: compounds binding carbonic anhydrase 2 – biochemical, small-molecule microarray, Alexa647-labelled CAII, profiling panel (AID 1122); details: CAII-A647 binding fluorescence, higher = more signal
[5] = COS7 lysate on small-molecule microarray, probe aHis, 635 nm (AID 1123); details: COS7 cell lysate, fluorescence, higher = more signal;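 also: z-score combines 667nm fluorescence intensity with signal-to-noise per printed compound spot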
[6] = probe aLAP1 signal on lysate-treated microarray – cell lysate, small-molecule microarray, COS7 lysate, primary screen (AID 1124); details: probe aLAP1, fluorescence, higher = more signal;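 also: lysate comes from COS7 cells expressing LAP1 and is applied at 0.3 µg/mL; score merges spot fluorescence near 667 nm with signal-to-noise over triplicate slides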
Sam68 (KHDRBS1) = test: compounds binding KHDRBS1 protein – biochemical, small-molecule microarray, 635 nm fluorescence, primary screen (AID 1125); details: higher = more signal;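 also: score merges 667 nm channel intensity with signal to noise over triplicate slides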
[7] = tested on: Chordin-like protein 2 (CHRDL2); test: compounds binding chordin-like 2 – biochemical, small-molecule microarray, 635 nm fluorescence, primary screen (AID 1126); details: fluorescence 635 nm, higher = more signal;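 also: printed compound slides probed with Chrdl2 protein at 4 µg/mL for 1 h at 4 C; score merges 667 nm emission intensity with signal to noise over three replicate slides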
[8] = target: Concanavalin-A (Canavalia ensiformis) (UniProt P02866); test: compounds binding concanavalin A lectin – biochemical, small-molecule microarray, Alexa647 label, 635 nm, artefact control for SMM control protein annotation, primary screen (AID 1127); details: ConA-A647 binding fluorescence, higher = more signal;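 also: z combines 667 nm emission intensity with signal-to-noise across three replicate slides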
[9] = compounds binding Alexa647 anti-His antibody – biochemical, small-molecule microarray, 635 nm fluorescence, artefact control for SMM control protein annotation, primary screen (AID 1128); details: higher = more signal;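 also: score merges feature fluorescence with signal-to-noise for each printed compound spot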
[10] = tested on: Human papillomavirus type 1a E7 protein (residues 1-88); test: HPV1a E7 small-molecule binders, primary screen, biochemical, small-molecule microarray, residues 1-88, 635 nm (AID 1129); details: small-molecule microarray binding, fluorescence 635 nm; higher = more signal
[11] = target: Focal adhesion kinase 1 (Homo sapiens) (UniProt Q05397); test: PTK2 protein binding on printed compound slides – biochemical, small-molecule microarray, 635/667 nm fluorescence, BSA, DTT, primary screen (AID 1130); details: 635 nm fluorescence, higher = more signal;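 also: composite of spot emission at 667 nm and signal to noise over triplicate slides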
[12] = tested on: Fibrinogen (Alexa647-labelled); test: Alexa647-fibrinogen binding to printed small molecules – biochemical, small-molecule microarray, 635/667 nm fluorescence, artefact control for SMM control-protein annotation, profiling panel (AID 1131); details: fibrinogen-A647 binding fluorescence, higher = more signal;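 also: z-score merges 667 nm fluorescence with per-spot signal-to-noise over triplicate slides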
[13] = target: Follistatin (Homo sapiens) (UniProt P19883); test: FST protein binding to printed compounds – biochemical, small-molecule microarray, 635/667 nm fluorescence, primary screen (AID 1132); details: 635 nm fluorescence, higher = more signal
[14] = target: Fibroblast growth factor 2 (Homo sapiens) (UniProt P09038); test: basic fibroblast growth factor binding to printed compounds – biochemical, small-molecule microarray, 635/667 nm fluorescence, primary screen (AID 1133); details: FGF2, fluorescence 635/667, higher = more signal
[15] = JC-1 mitochondrial potential readout, lung cancer cells – cell-based, A549, JC-1 fluorescence, basal, 24 h, 100 nL, profiling panel (AID 1138); details: higher = more signal;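 also: A549 lung adenocarcinoma cells under basal conditions with no added stimulus; test concentration not given here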
Lefty1 = Lefty1 protein binding to printed compounds – biochemical, small-molecule microarray, 635/667 nm fluorescence, primary screen (AID 1139); details: fluorescence 635/667, higher = more signal
[16] = tested on: wheat germ agglutinin (Triticum aestivum), Alexa647-labelled; test: Alexa647-WGA lectin binding to printed small molecules – biochemical, small-molecule microarray, 635/667 nm fluorescence, artefact control for SMM control-protein annotation, profiling panel (AID 1140); details: WGA-A647 binding, 635 nm fluorescence, higher = more signal;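 also: score merges 667 nm feature emission with signal to noise over triplicate slides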
[17] = target: Luciferin 4-monooxygenase (Photinus pyralis) (UniProt P08659); test: inhibition of purified Photinus pyralis luciferase – biochemical, luminescence, purified enzyme, 2006 set, primary screen (AID 1141); details: purified firefly luciferase, SteadyGlo luminescence, 30 min; higher = more signal, called active from +8 up or from −8 down;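 also: cell-free assay with purified firefly luciferase at 100 ng per well in PBS; test concentration not given here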
Chain of Luciferin 4-monooxygenase (Photinus pyralis) (P08659 whole entry, looked up): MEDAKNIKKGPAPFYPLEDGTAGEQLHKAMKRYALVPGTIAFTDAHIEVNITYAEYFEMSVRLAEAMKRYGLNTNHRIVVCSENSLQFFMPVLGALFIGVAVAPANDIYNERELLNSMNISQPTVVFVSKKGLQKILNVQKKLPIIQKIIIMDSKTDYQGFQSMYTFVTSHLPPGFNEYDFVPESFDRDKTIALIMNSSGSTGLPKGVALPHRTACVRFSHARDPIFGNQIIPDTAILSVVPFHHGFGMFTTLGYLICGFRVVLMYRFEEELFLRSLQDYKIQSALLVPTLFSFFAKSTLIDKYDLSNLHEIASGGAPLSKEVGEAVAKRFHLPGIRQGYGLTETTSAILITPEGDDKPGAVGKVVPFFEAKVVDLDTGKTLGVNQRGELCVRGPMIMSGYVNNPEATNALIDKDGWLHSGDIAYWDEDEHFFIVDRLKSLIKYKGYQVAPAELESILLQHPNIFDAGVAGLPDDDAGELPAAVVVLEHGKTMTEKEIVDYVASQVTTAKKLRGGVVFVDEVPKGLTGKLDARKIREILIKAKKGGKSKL

Chain of Albumin (Bos taurus) (P02769 whole entry, looked up): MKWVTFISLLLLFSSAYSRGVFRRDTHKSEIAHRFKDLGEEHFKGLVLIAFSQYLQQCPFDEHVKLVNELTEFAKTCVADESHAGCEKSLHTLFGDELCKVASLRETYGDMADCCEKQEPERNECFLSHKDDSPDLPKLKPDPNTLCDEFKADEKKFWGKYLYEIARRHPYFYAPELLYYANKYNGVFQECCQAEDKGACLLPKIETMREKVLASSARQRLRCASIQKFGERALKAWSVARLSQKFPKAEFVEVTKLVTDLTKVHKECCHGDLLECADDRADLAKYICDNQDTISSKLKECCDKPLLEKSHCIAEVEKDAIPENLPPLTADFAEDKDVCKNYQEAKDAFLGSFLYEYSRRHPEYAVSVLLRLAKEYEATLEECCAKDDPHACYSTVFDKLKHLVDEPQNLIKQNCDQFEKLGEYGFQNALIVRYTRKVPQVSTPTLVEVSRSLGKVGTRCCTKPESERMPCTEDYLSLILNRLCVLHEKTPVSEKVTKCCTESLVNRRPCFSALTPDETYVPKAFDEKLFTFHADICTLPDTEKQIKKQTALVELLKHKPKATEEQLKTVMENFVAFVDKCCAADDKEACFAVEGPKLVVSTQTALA
Chain of Follistatin (Homo sapiens) (P19883 whole entry, looked up): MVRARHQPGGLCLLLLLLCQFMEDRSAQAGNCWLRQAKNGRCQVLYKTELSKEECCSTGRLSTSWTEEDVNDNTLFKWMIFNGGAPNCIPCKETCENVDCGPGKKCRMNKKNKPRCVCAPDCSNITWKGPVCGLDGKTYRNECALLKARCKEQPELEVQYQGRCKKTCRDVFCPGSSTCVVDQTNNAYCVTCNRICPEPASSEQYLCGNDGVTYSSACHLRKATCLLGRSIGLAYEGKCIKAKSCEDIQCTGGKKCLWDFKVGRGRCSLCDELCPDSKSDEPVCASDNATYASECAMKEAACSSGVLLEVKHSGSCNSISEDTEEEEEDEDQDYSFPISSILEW
Chain of Concanavalin-A (Canavalia ensiformis) (P02866 whole entry, looked up): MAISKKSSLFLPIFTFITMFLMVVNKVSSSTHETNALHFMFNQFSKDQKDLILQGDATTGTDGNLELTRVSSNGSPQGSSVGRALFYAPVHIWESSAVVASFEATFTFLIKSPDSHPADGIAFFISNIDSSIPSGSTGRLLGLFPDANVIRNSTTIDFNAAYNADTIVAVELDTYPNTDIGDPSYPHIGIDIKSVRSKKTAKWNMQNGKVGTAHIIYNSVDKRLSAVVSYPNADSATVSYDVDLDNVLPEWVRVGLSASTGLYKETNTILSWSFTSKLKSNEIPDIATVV
Chain of Focal adhesion kinase 1 (Homo sapiens) (Q05397 whole entry, looked up): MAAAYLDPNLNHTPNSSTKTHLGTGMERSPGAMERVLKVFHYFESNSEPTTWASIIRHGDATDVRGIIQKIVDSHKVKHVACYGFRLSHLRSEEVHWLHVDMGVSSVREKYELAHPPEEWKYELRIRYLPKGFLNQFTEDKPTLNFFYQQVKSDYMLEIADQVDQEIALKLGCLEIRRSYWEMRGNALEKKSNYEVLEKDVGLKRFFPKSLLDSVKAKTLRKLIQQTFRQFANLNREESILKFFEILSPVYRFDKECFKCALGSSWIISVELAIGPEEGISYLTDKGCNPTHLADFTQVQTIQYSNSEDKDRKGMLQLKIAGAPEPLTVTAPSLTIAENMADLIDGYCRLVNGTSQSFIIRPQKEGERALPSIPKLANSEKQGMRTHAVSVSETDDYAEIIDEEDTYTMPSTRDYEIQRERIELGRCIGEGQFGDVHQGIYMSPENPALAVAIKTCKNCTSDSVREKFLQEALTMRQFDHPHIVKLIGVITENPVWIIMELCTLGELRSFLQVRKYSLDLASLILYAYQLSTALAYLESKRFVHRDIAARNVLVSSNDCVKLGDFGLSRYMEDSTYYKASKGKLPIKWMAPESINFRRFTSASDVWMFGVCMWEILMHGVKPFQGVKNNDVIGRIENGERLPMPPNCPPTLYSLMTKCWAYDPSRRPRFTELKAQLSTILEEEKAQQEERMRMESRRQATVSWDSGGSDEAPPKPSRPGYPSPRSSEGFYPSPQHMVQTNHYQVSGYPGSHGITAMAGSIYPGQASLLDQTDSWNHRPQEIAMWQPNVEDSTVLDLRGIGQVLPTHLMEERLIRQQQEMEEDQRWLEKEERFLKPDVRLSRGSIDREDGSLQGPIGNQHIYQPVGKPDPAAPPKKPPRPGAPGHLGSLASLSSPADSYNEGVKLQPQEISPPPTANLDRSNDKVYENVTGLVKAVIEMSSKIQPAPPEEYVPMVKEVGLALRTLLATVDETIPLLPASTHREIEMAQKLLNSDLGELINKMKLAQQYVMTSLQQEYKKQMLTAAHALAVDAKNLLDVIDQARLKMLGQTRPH
Chain of Fibroblast growth factor 2 (Homo sapiens) (P09038 whole entry, looked up): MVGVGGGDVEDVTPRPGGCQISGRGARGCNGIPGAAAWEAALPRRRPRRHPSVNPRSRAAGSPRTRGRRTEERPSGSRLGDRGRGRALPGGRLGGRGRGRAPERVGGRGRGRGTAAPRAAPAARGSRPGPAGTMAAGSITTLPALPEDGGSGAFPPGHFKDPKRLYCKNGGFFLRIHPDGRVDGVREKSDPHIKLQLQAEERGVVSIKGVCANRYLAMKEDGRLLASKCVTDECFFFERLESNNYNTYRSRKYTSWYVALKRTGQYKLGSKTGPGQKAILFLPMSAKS

Compound | composite z-score (Albumin (Bos taurus)) | composite Z-score [1] | composite z-score [2] | composite z-score [3] | composite z-score [4] | composite z-score [5] | composite z-score [6] | composite z-score (Sam68 (KHDRBS1)) | composite z-score [7] | composite z-score [8] | composite z-score [9] | composite z-score [10] | composite z-score [11] | composite z-score [12] | composite z-score [13] | composite z-score [14] | z-score [15] | composite z-score (Lefty1) | composite z-score [16] | z-score [17]
COC(=O)C=C(CC(O)c1cccc(Cl)c1)OC (stereo not given) | 1.04 | 1.22 (inactive) | 0.936 | 0.436 | 0.811 | 0.461 | 1.02 | 0.0579 | 0.091 | -0.115 | 1.14 | 1.15 | 0.0918 | 0.6 | -0.431 | -0.0579 | -0.252 | -0.492 | 1.04 | 0.699 (inactive)
O=C1[C@H]2C=C(Br)[C@H](C[C@@H]2OCCCCO)[C@@]12CO2 | 0.0664 | 0.572 (inactive) | -0.0918 | -0.162 | -0.191 | -0.574 | 0.102 | -0.264 | 0.483 | -0.0118 | -0.0684 | -0.123 | -0.14 | -0.0973 | 0.324 | 0.108 | 0.137 | 0.17 | 0.0889 | 0.469 (inactive)
O=C1C2C=CC(C(O)c3ccc(F)cc3)N(Nc3ccccc3F)C2C(=O)N1c1ccccc1 (stereo not given) | 0.983 | 0.482 (inactive) | 0.323 | -0.0194 | 0.823 | 3.13 | -0.0953 | 1.13 | -0.868 | 0.493 | 1.55 | 1.13 | 0.198 | 0.958 | 1 | -0.514 | -0.227 | -0.497 | 1.17 | 1.28 (inactive)
O=C1[C@H]2C=C(Br)[C@H](C[C@@H]2c2ccccc2)[C@@]12CO2 | -0.6 | 1.22 (inactive) | 0.11 | -0.0817 | 0.183 | -0.0697 | -0.187 | 0.383 | 0.945 | -0.0479 | 0.828 | 0.253 | 0.004 | -0.0786 | 1.14 | 0.402 | -0.0698 | 0.785 | -0.21 | 0.266 (inactive)
C=CC[C@@]1(C(N)=O)N=C(c2ccc(OCCCO)cc2)O[C@@H]1c1ccccc1CN=[N+]=[N-] | 0.85 | -0.631 (inactive) | 0.185 | -0.0712 | 0.875 | 3.25 | 1.13 | 1.3 | -0.41 | 1 | 2.78 | 1.17 | -0.111 | 0.968 | 1.08 | 0.107 | -0.95 | -0.344 | 1.52 | -1.35 (inactive)
C=CCOC(=O)[C@H]1[C@@H]2C(=O)O[C@@H](c3ccccc3)[C@@H](c3ccccc3)N2[C@@H](c2ccc(OCCOC(=O)[C@H]3C[C@H]4C(=O)N5CCC[C@H]5C(=O)N4[C@H]3c3ccc(O)cc3)cc2)[C@]12C(=O)Nc1ccc(I)cc12 | -0.124 | 5.37 (inactive) | 1.47 | 0.755 | 0.364 | 3.31 | 1.13 | 1.31 | 1.06 | 0.955 | 2.88 | 1.23 | -0.0378 | 0.396 | 1.47 | 1.6 | -0.87 | 1.54 | 1.66 | 0.269 (inactive)
COc1ccc(C(O)C2C=CC3C(=O)NC(=O)C3N2Nc2ccccn2)cc1 (stereo not given) | -0.131 | 0.841 (inactive) | 0.0256 | 0.0308 | 0.482 | 1.39 | 0.348 | -0.183 | 1 | -0.0999 | 0.246 | 0.178 | -0.235 | 0.055 | 0.198 | 0.338 | -0.0269 | 0.513 | 0.899 | -1.99 (inactive)
CCOC(=O)C[C@H]1[C@H](OC(=O)c2cc3ccccc3oc2=O)[C@@H](NC(=O)Cc2ccc(OC)cc2)c2cc(OCCCO)ccc2N1C(=O)c1ccccc1 | 0.722 | 0.311 (inactive) | -0.0324 | -0.0986 | 0.091 | 0.386 | -0.0727 | 0.687 | 0.328 | -0.256 | -0.0228 | 0.376 | -0.0962 | 0.367 | 0.371 | 0.382 | -1.01 | 0.248 | 0.318 | 0.589 (inactive)
CCCN1C(=O)[C@]2(CCS(=O)(=O)c3ccccc3)N=C(c3ccc(OCCCO)cc3)O[C@@H]2c2ccccc21 | 0.414 | -0.0745 (inactive) | -0.0328 | -0.0995 | 0.276 | 1.15 | -0.031 | 1.29 | 0.359 | 0.414 | 1.02 | 1.21 | 0.554 | 0.967 | 0.958 | 0.408 | 0.535 | 0.576 | 0.737 | 0.54 (inactive)

Reference: PubChem BioAssay
